Results published in the supplement of paper PMC7156485.
± gives the standard deviation of the averaged measurements.

Columns and labels:
Settings in all cases: concentration: 10 µM; 24 h
[1] = test system: HCC1569; assay: cell number relative to DMSO (% of DMSO); higher = more cells (less growth inhibition / toxicity)
Summary of the method: (§1)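 H1.0 nuclear intensity or cell number is stated as percent of the plate control, based on the median of replicates, and HCC1569 values were smoothed for positional effects. These came from HCC1569 and TDF cells treated with compounds at 10 µM for 24 h at 37 °C in triplicate, then fixed in 3.7% formaldehyde and stained with a rabbit anti-H1.0 antibody, an AlexaFluor 647 secondary and DAPI.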

[2] = test system: TDF; assay: as above
Summary of the method: as §1

[3] = test system: TDF; assay: H1.0 immunofluorescence intensity relative to DMSO (% of DMSO); higher = stronger H1.0 induction, active = 120 or more
Summary of the method: as §1

[4] = test system: HCC1569; assay: H1.0 immunofluorescence intensity relative to DMSO (% of DMSO); higher = stronger H1.0 induction, active = 140 or more
Summary of the method: as §1
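Throughout, for H1.0 immunofluorescence intensity relative to DMSO: TDF is a line of transformed human dermal fibroblasts of mesenchymal origin.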
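Throughout, for cell number relative to DMSO: TDF denotes transformed human dermal fibroblasts of mesenchymal origin.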

Compound	cell number [1]	cell number [2]	H1.0 immunofluorescence intensity [3]	H1.0 immunofluorescence intensity [4]
C[C@H](c1ccc(F)cc1CCCC(=O)O)N(c1cc(F)ccc1F)S(=O)(=O)c1ccc(Cl)cc1	99.7	90.2	94.6 (inactive)	111 (inactive)
O=C(c1ccccc1)c1ccc(N2CCOCC2)cc1O [DNA-PK Inhibitor V]	94.7	95.7	91.7 (inactive)	109 (inactive)
CN(C)S(=O)(=O)c1ccc2c(c1)C(=Cc1cc3c([nH]1)CCCC3)C(=O)N2	72.9	48	97.5 (inactive)	184 (active)
CC(C)C(CO)Nc1nc(Nc2ccc(C(=O)O)c(Cl)c2)c2ncn(C(C)C)c2n1 (stereo not drawn)	100	112	96.7 (inactive)	115 (inactive)
CN1CCN(C2=c3ccccc3=Nc3ccc(Cl)cc3N2)CC1 [Clozapine]	99.6 ± 4.2	105 ± 0.29	95.4 (inactive)	106 (inactive)
CC(=O)C(C)=NO [2,3-Butanedione monoxime]	100	95.2	106 (inactive)	115 (inactive)
CN1CCN(c2c(F)cc3c(=O)c(C(=O)O)cn(CCF)c3c2F)CC1 [Fleroxacin]	101	87.2	102 (inactive)	112 (inactive)
CC(C)C(CO)Nc1nc(Nc2cc(N)cc(Cl)c2)c2ncn(C(C)C)c2n1 (stereo not drawn) [Aminopurvalanol A]	65.5	83.4	97.4 (inactive)	145 (active)
COC(=O)C1=C(C)NC(C)=C(C(=O)OCC(C)C)C1c1ccccc1[N+](=O)[O-] (stereo not drawn) [Nisoldipine]	94.9	104	89.9 (inactive)	116 (inactive)
COc1cc2c(cc1OC)-c1cc(=Nc3c(C)cc(C)cc3C)n(C)c(=O)n1CC2.Cl [Trequinsin hydrochloride]	96.4	111	85 (inactive)	101 (inactive)
COc1c(N2CCNC(C)C2)c(F)cc2c(=O)c(C(=O)O)cn(C3CC3)c12 (stereo not drawn) [Gatifloxacin]	101	107	94.2 (inactive)	107 (inactive)
CC[C@H](C(=O)Nc1ccccc1N1CCCC1)c1ccccc1 [(2S)-2-Phenyl-N-[2-(1-pyrrolidinyl)phenyl]butanamide]	101	103	96.1 (inactive)	105 (inactive)
CCC=CCC=CCC=CCC=CCC=CCCCC(=O)O [Eicosapentaenoic acid]	106 ± 9.9	103.8 ± 0.71	103 (inactive)	99.1 (inactive)
COC(=O)NC(C(=O)NC(Cc1ccccc1)C(O)CN(Cc1ccc(-c2ccccn2)cc1)NC(=O)C(NC(=O)OC)C(C)(C)C)C(C)(C)C (stereo not drawn) [Atazanavir]	92.7	79.8	109 (inactive)	103 (inactive)
COc1cc(O)c2c(=O)c(O)c(-c3ccc(O)c(O)c3)oc2c1 [Rhamnetine]	91.7	89.5	93 (inactive)	130 (inactive)
NCC1OC(OC2C(CO)OC(OC3C(O)C(N)CC(N)C3OC3OC(CO)C(O)C(O)C3N)C2O)C(N)C(O)C1O.O=S(=O)(O)O (stereo not drawn) [Paromomycin sulfate]	105	106	93.7 (inactive)	101 (inactive)
COc1cc2ncnc(Nc3ccc(OCc4ccccc4)cc3)c2cc1OC [EGFR/ErbB-2 Inhibitor]	88.7	92.5	103 (inactive)	121 (inactive)
N#CC(=Cc1ccc(O)c(O)c1)C(=O)c1ccc(O)c(O)c1 [Tyrphostin AG 538]	80.4	97.3	99.2 (inactive)	190 (active)
COc1ccc(S(=O)(=O)N(CCO)c2ccccc2CN(C)CC=Cc2ccc(Cl)cc2)cc1	74.4	86.7	103 (inactive)	183 (active)
CCC(NC(C)C)C(O)c1ccc(O)c2[nH]c(=O)ccc12.Cl (stereo not drawn) [Procaterol.HCl]	101	105	83.2 (inactive)	112 (inactive)
O=C1C=C(CO)OCC1=O [5-hydroxy-2-(hydroxymethyl)-4H-pyran-4-one]	105	94.6	92.9 (inactive)	92 (inactive)
Cl.NC(=NCc1ccccc1)NC(=O)c1nc(Cl)c(N)nc1N [Benzamil hydrochloride]	94.7	105	92.3 (inactive)	105 (inactive)
